For 50 compounds, Percent Effect results are on record in ChEMBL document CHEMBL3988442, “University of Dundee, Small-Polar-MMV Screening Library” (2021).

Experiment [1] concerns the target T1, Aspartate--tRNA(Asp/Asn) ligase (Mycobacterium tuberculosis (strain ATCC 25618 / H37Rv)) (UniProt P9WFW3). Further: in the data most compounds retested in dose-response had high values.
T1 sequence (whole entry): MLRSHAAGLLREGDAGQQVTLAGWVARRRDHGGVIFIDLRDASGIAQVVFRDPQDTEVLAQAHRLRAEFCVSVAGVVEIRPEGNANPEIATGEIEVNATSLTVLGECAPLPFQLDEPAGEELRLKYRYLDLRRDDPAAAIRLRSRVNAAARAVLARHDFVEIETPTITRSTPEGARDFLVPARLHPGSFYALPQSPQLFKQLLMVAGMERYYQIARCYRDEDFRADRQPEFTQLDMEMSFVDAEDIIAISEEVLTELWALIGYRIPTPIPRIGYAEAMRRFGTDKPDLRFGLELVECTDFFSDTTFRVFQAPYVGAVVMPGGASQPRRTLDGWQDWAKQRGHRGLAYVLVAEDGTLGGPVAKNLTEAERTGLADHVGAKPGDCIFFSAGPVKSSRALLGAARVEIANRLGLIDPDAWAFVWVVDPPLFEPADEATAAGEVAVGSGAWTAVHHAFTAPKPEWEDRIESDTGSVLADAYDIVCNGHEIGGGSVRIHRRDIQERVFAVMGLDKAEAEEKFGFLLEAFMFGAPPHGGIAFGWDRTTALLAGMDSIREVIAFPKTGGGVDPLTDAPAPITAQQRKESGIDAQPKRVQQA
Put plainly: Assay for Asp RNA synthetase-1 from Mycobacterium tuberculosis. Type of experiment: functional. More on the design: scale not given: direction of the effect not stated beside the values. The following applies: 30 µM.

Experiment [2] addresses Shiga toxin 2 (Escherichia coli O157:H7) (UniProt P09385+P09386). As to the kind of experiment: E. coli 0.157:H7 Shiga Toxin SOP - stx2 screening assay. Type of experiment: functional. The arrangement: scale not given: direction of the effect not stated beside the values. The following applies: 30 µM.

Molecules are shown by their SMILES.

For `Cc1cc(C[C@@H]2CCC[C@H]2NCc2ccccc2C(F)(F)F)on1`, the Percent Effect in experiment [1] amounted to 3.02%; in experiment [2], 26%.
In the same order, the values of `CN1[C@H](CN2CCCC2)C[C@@H]2CN(C(=O)c3cccn3C)CC[C@@H]21` are 2.46% and -2.89%.
Taken in the same sequence, the figures for `CN1C(=O)C(c2cccnc2)CC12CCN(C(=O)c1cccn1C)CC2` (stereo not given) were 0.99% and -12.3%.
For `CN(C)c1cc(C(=O)N2CCCN(Cc3cscn3)CC2)ccn1`, the Percent Effect in experiment [1] was -2.62%; in experiment [2], -13.1%.
Taken in the same sequence, the figures for `O=C(c1ccc2c(c1)OCO2)N1CCCSCC1CN1CCCC1` (stereo not given) were -0.0437% and -5.02%.
As for `Cc1cc(C2CCCN2CCCS(=O)(=O)c2ccccc2)no1` (stereo not given), the values for the Percent Effect in experiment [1] and in experiment [2] were -1.06% and -12.2%, respectively.
Taken in the same sequence, the figures for `CN(CCc1ccccn1)S(=O)(=O)N1CCCC1c1ccco1` (stereo not given) were 2.3% and 32.1%.
In the same order, the values of `CCn1cc(NC(=O)NCC2(N3CCOCC3)CCSC2)cn1` (stereo not given) are 1.79% and -20%.
Take `Nc1nc(CN2CCOC(Cn3cncn3)C2)nc2ccccc12` (stereo not given): the figures for the Percent Effect in experiment [1] and in experiment [2] were -1.84% and 5.62%, respectively.
In the same order, the values of `O=C(Nc1ccccn1)C1=NN(c2ccccc2)C(=O)CN1` are 0.657% and -27.9%.
In the same order, the values of `COc1ncccc1NC(=O)N(Cc1ccc(C)o1)C1CC1` are -0.455% and 12.1%.
Turning to `Cc1occc1C(=O)NCc1ccc(N2CCCC(C(N)=O)C2)cc1` (stereo not given), the Percent Effect in experiment [1] was 1.75%; in experiment [2], -14.7%.
In the same order, the values of `O=C(Nc1ccccc1OC(F)F)C1=NN(c2ccccc2)C(=O)CN1` are 9.31% and -3.57%.
In the same order, the values of `CS(=O)(=O)c1ccc(C(O)CN2CCC(c3ccn[nH]3)CC2)cc1` (stereo not given) are -7.22% and -3.06%.
Taken in the same sequence, the figures for `CN(Cc1cccnc1)CC1CCCN1c1cccnn1` (stereo not given) were 1.15% and 6%.
Turning to `COc1ccc(OC)c(CN2CCCCCC2c2cccs2)c1` (stereo not given), the Percent Effect in experiment [1] was -3.22%; in experiment [2], -16.4%.
Taken in the same sequence, the figures for `Cc1nnc(NCc2cccnc2N(C)C)c(C#N)c1C` were 0.728% and 0.124%.
In the case of `COc1ccc(CN2CCCCC2CNC(=O)OC(C)(C)C)cc1F` (stereo not given), the values for the Percent Effect in experiment [1] and in experiment [2] were -1.76% and 6.58%, respectively.
`Cc1cccc(C(=O)N2CCCN(Cc3cnn(C)c3)CC2)n1`: the results for the Percent Effect in experiment [1] and in experiment [2] were -3.08% and -31.1%, respectively.
In the same order, the values of `CC1(C)CC(N(Cc2ccccc2)Cc2cccnc2)CC(C)(C)N1` are -4.09% and -6.83%.
As for `COc1ccc(CN2C[C@H](OCC3CCOCC3)[C@H]3COC[C@H]32)cc1`, the Percent Effect was -1.6% in experiment [1] and 1.49% in experiment [2].
As to `Cc1nc(CCN(C)C(=O)C2COc3ccccc3C2)no1` (stereo not given), the Percent Effect in experiment [1] is 0.743%; in experiment [2], -10.1%.
Taken in the same sequence, the figures for `O=C1CC(c2ccncc2)c2c(c(C(=O)O)cn2-c2ccc(F)cc2)N1` (stereo not given) were 2.32% and -17.3%.
Taken in the same sequence, the figures for `c1csc(-c2nc(CNC3CCc4ncnn4C3)cs2)c1` (stereo not given) were -3.43% and -12.9%.
In the same order, the values of `O=C(NCc1cccnc1)C1=NOC2(CCN(S(=O)(=O)C3CC3)C2)C1` (stereo not given) are -3.41% and -21.8%.
With `COc1cccc2c1OCC(CNC(=O)CNC(N)=O)C2` (stereo not given), the values for the Percent Effect in experiment [1] and in experiment [2] were 4.22% and 11.9%, respectively.
Taken in the same sequence, the figures for `Cc1cc(C)n(CC2CCCN2C(=O)c2cccc3[nH]ncc23)n1` (stereo not given) were -2.45% and -17.6%.
In the same order, the values of `CC(COc1ccccc1)NCc1nc(-c2cccnc2)no1` (stereo not given) are -2.31% and 1.39%.
Taken in the same sequence, the figures for `C1CC1c1nsc(N2CCN(C3CC3)CC2)n1` were 2.04% and -7.43%.
As to `Cc1ncnc2c1CCN(Cc1ccccn1)CC2`, the Percent Effect in experiment [1] is 1.8%; in experiment [2] it was -19.4%.
In the same order, the values of `COCCN(C)C(=O)Cn1cccc(OC)c1=O` are 49.9% and -42.8%.
On to `CN1CCCC[C@@H]2[C@H]1[C@@H](c1ccccc1)CCN2C(=O)c1ccccc1`, for which the Percent Effect in experiment [1] is -4.21%; in experiment [2] it was -4.17%.
Taken in the same sequence, the figures for `O=C1NCc2ccc(NC(=O)C3CCCN3c3nccs3)cc21` (stereo not given) were 0.522% and -17.5%.
In the same order, the values of `COc1ccccc1-c1cc(C(F)(F)F)c2c(C)nn(CC(=O)O)c2n1` are 3.1% and -13.7%.
Taken in the same sequence, the figures for `CC(C)NC(=O)N1CCC2(CC(=O)N(c3cccc(C#N)c3)C2)C1` (stereo not given) were 5.75% and 8.35%.
As to `Cc1cc(-c2cnc(NCc3cccnc3)nc2C(C)C)on1`, the Percent Effect in experiment [1] stood at 6.13%; in experiment [2] it was 10.2%.
Taken in the same sequence, the figures for `Cc1ccc(NC2CCN(C(=O)c3n[nH]c4ccccc34)CC2)nn1` were 0.985% and -18.6%.
Taken in the same sequence, the figures for `Cc1nccn1C1CCCN(C(=O)C2=NN(C)C(=O)CC2)C1` (stereo not given) were -1.52% and 19%.
As for `CC(=O)Nc1nc(CN2CCCC2Cn2cc(C)cn2)cs1` (stereo not given), the Percent Effect was -2.91% in experiment [1] and -25.9% in experiment [2].
Take `Fc1cnc(N2CCC3(COCc4cnc(NCC5CC5)nc43)C2)nc1` (stereo not given): the Percent Effect in experiment [1] came to 1.39%; in experiment [2] it was 2.48%.
Taken in the same sequence, the figures for `Cc1ccc2nc(C3CCN(CCO)CC3)nn2c1` were 2.18% and -3.64%.
Taken in the same sequence, the figures for `CCCn1[nH]cc/c1=N\C(=O)CN1CCn2c(nnc2C2CC2)C1` were -2.17% and 25.6%.
For `CC(C(=O)NCc1ccnc(N2CCN(C)CC2)c1)n1cccn1` (stereo not given), the Percent Effect is -3.86% in experiment [1] and 6% in experiment [2].
On to `c1ccc(-c2noc(CN3CCC(c4ccn[nH]4)CC3)n2)cc1`, for which the Percent Effect in experiment [1] was 0.903%; in experiment [2] it was -15.7%.
In the same order, the values of `Cc1nc(C)n(C2CCCN(C(=O)c3ccccc3C)C2)n1` (stereo not given) are 0.173% and 18.2%.
Regarding `COc1cc(C(=O)N2CCCC(CNS(C)(=O)=O)C2)cc(OC)c1C` (stereo not given), the Percent Effect was -4.03% in experiment [1] and 25.9% in experiment [2].
Turning to `CC(C)NC(=O)COc1nc(C(C)(C)C)no1`, the Percent Effect in experiment [1] turned out to be 0.301%; in experiment [2] it was 2.21%.
Taken in the same sequence, the figures for `Cn1cccc1C(=O)N1CCN(Cc2ccncc2)c2ncccc2C1` were 0.0582% and -10%.
In the same order, the values of `CCc1nc(CN(C)CC2CCN(CCO)CC2)no1` are -1.64% and -1.86%.
With `O=S(=O)(c1ccccc1)N1CCC2(CCCN2CC2CCCC2)C1` (stereo not given), the Percent Effect was -2.77% in experiment [1] and 9.27% in experiment [2].
